HTT cytoprotect = protects HTT-Q103 PC12 cells, measured by ATP; PC12 HTT-Q103 induced, cytoprotection, ATP luminescence, 40 h; Potency, µM (doses to about 56.4 µM), for the others: cytoprotection (ATP increase), usual class: activators; 230,000 tested, 0.14% active; AID 1471; active = well fitted curve in the direction sought with a large enough effect; inconclusive = small, poorly fitted or top-dose-only effect, or another doubt; inactive = no such curve, though single readings can be large; an effect the other way counts as inactive or inconclusive; note: % of control where 0% means no effect; nearly all actives have a fitted effect of over 45% in size
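Quantitative HTS on tebufenozide-induced (100 nM) PC12 cells expressing HTTQ103 exon 1–GFP; compounds tested as a concentration series; survival measured via cellular ATP.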
ALDH1A1 block = inhibitors of human aldehyde dehydrogenase 1A1; P00352; Purified ALDH1A1, NADH fluorescence, propionaldehyde substrate; Potency, µM (top dose mostly 75.3 µM), for the others: top-dose activity, negative = inhibition, hits mostly inhibitors; 220,000 tested, 7.3% active; AID 1030;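 note: plate controls were no enzyme wells and a reference inhibitor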
HPGD block = HPGD (human) dehydrogenase inhibition. 150,000 tested, 4.3% active. purified HPGD, NADH fluorescence kinetic, PGE2 substrate. AID 894. Potency, µM, for the others: top-dose activity change, negative = inhibition, actives largely listed as inhibitors; note: % is set by controls: 0 for no effect and ±100 for the full control effect
Target sequence (P15428 whole entry, looked up): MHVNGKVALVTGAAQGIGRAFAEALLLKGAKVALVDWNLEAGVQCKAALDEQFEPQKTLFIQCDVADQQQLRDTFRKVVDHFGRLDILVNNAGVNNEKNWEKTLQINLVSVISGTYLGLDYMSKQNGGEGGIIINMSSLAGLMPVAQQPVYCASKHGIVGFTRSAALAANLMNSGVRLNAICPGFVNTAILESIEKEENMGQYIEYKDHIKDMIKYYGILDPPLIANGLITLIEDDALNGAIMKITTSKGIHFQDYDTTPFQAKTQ
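20 nM HPGD preincubated 15 min at room temperature with compound in 50 mM Tris-HCl pH 8, 0.01% Tween 20. Started with 1 mM NAD+ and 30 uM prostaglandin E2; NADH fluorescence (360/450 nm) read 5 times over 30-s intervals, last minus first.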
JMJD2E inh = JMJD2E (human) inhibition; B2RXH2; JMJD2E catalytic domain, FDH-coupled NADH fluorescence (FDH is formaldehyde dehydrogenase); Potency, µM (titrated, usually from 57.1 µM), inactives show at the highest dose activity change, negative = inhibition, most hits filed as inhibitors; 230,000 tested, 1.6% active;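 note: 0% = wells with enzyme and -100% = buffer wells without enzyme; nearly all actives have a fitted effect of over 50% in size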
Target sequence (B2RXH2 1-337 limits assumed): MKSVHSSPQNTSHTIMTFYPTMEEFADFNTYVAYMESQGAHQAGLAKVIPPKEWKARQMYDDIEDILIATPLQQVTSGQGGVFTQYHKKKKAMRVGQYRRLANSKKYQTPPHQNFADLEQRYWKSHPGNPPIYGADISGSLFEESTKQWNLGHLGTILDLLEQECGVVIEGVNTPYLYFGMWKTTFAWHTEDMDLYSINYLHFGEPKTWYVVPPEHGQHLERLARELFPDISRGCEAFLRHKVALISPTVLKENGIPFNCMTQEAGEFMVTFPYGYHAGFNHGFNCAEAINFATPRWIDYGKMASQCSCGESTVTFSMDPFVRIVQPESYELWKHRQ
LMNA splice mod = modulators of lamin A splicing; 200,000 tested, 0.01% active; HeLa LMNA splicing GFP/RFP minigene ratio, 48 h; Potency, µM (titrated, usually from 46.1 µM), inactives show top-dose ratio change, negative = inhibition, actives largely listed as inhibitors; AID 1487; active = well fitted inhibition curve with a large enough effect in the signal ratio, with a control signal flat, not every such curve was filed as active; inconclusive = small, poorly fitted or top-dose-only effect, or effect the other way, or a change in a side signal; the % refers to the signal ratio; note: % is set by controls: 0 for no effect and ±100 for the full control effect
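Read-out is the ratio of GFP to DsRed2 object intensity, acquired by 488 nm laser-scanning cytometry on HeLa lamin A-EGFP minigene reporter cells. Compound incubation 48 hrs at 37 °C in Opti-MEM with 2% FBS; DMSO 0.5% final.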
HTT aggregate = mutant huntingtin aggregation inhibition; PC12 HttQ103-GFP aggregates, Acumen cytometry, 40 h; Potency, µM (titrated, usually from 46.1 µM), inactives show at the highest dose activity change, negative = inhibition, most hits filed as inhibitors; 220,000 tested, 1.1% active; AID 1688; active = well fitted curve in the direction sought with a large enough effect; inconclusive = small, poorly fitted or top-dose-only effect, or another doubt; inactive = no such curve, though single readings can be large; an effect the other way counts as inactive or inconclusive; note: % is set by controls: 0 for no effect and ±100 for the full control effect; nearly all actives have a fitted effect of over 60% in size
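Compounds (qHTS titration) were added to PC12 cells expressing an ecdysone-driven HTT exon 1 Q103–GFP fusion after induction with 100 nM tebufenozide. Aggregate formation was measured as GFP objects in cell lysates.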
* hit, by the source's call; [ ] = remark or other dose. Compounds with a hit are over-represented: about 9.2% of the library has one in this group of screens. Unless noted, calls come from the whole dose curve; as a rule, active = well fitted inhibition curve with a large enough effect (not every such curve was filed as active); inconclusive = small, poorly fitted or top-dose-only effect, or another doubt; inactive = no such curve, though single readings can be large or run the other way. Potency is the fitted concentration of half-maximal effect.

Screening Cc1ccc(CSc2nnc(-c3ccco3)o2)cc1 returned HTT cytoprotect -33.4%, ALDH1A1 block -8.5%, HPGD block 25.1µM*, JMJD2E inh -8.6%, LMNA splice mod 18.7% and HTT aggregate -1.2%.
`O=C(/C=C/c1ccc(F)cc1)NCc1cccs1` gave HTT cytoprotect 11.2%[10 µM], ALDH1A1 block -6.4%, HPGD block -13.4%, JMJD2E inh 6.9%, LMNA splice mod 4.7% and HTT aggregate 5.6%.
O=[N+]([O-])c1cccc(-c2ccc(/C=N/n3c(-c4ccccc4)n[nH]c3=S)o2)c1 was read as HTT cytoprotect -8.8%[10 µM], ALDH1A1 block 0.5%, HPGD block inconclusive, JMJD2E inh 3.5%, LMNA splice mod -3.7% and HTT aggregate inconclusive.
COc1ccc(C(=O)CSc2ccccc2C(=O)O)cc1 was read as HTT cytoprotect -66.2%, ALDH1A1 block -1.7%, JMJD2E inh 8.3%, LMNA splice mod -4.3%[46 µM] and HTT aggregate 11.2%.
Cc1cc(C(=O)N[C@H](c2ccccc2)[C@@]2(C)C[C@@H]2[C@@H](C)C(=O)Nc2ccc3ccccc3c2)n(C)n1 was read as HTT cytoprotect -35.0%, ALDH1A1 block 15.8µM*, HPGD block -7.7%, JMJD2E inh -1.4%, LMNA splice mod inconclusive and HTT aggregate inconclusive.
`CC1(C)CC(=O)c2cnc(NCC3CCCO3)nc2C1` (configuration not stated) gave HTT cytoprotect -7.7%[0.074 µM], ALDH1A1 block inconclusive, HPGD block 22.4µM*, JMJD2E inh -0.2%, LMNA splice mod 3.0% and HTT aggregate -4.2%.
`CCn1c2c(c(=O)n3ncc(C(=O)Nc4ccc(F)cc4Cl)c13)CN(Cc1ccc(OC)cc1)CC2` gave LMNA splice mod -4.5%[46 µM].
Screening CC1CCC(C(C)C)C(OP(=O)(c2ccccc2)C(O)c2ccncc2)C1 (configuration not stated) returned HTT cytoprotect -18.5%, ALDH1A1 block inconclusive, JMJD2E inh 17.8µM* and HTT aggregate -0.8%.
Screening O=C(O)C1C2C=CC(O2)C1C(=O)NCc1ccccc1Br (configuration not stated) returned HTT cytoprotect -3.6%, ALDH1A1 block 14.1µM*, HPGD block -8.1%, JMJD2E inh -1.0%, LMNA splice mod inconclusive and HTT aggregate -5.1%.
`S=C(NC1CCCCC1)NC1CCCCC1` gave HTT cytoprotect -2.8%, ALDH1A1 block inconclusive and HPGD block -17.6%.
For Cc1ccc(CNc2ncnc(N)c2[N+](=O)[O-])cc1 the results were HTT cytoprotect 6.1%, ALDH1A1 block 18.4%, JMJD2E inh 16.9%, LMNA splice mod -2.7%[46 µM] and HTT aggregate 4.47µM*.
Screening CCN(CC)c1nn2c(=O)c(C(=O)NCc3ccccc3Br)cnc2s1 returned LMNA splice mod -6.9%[46 µM].
For CCn1cc(C(=O)NCCCOC)c2cc(OC)c(OC)cc2c1=O the results were HTT cytoprotect -3.3%[1.9 µM], ALDH1A1 block 3.6%, HPGD block -19.3%, JMJD2E inh inconclusive, LMNA splice mod 21.4% and HTT aggregate -4.7%.
For CC(C)(C)c1ccc2c(c1)C(=O)c1ccccc1C2=O the results were HTT cytoprotect 0.5%[10 µM], ALDH1A1 block inconclusive, JMJD2E inh 2.5%, LMNA splice mod -5.5% and HTT aggregate -24.2%.
NNC(=O)c1cc2c(ccc3ccccc32)o1 was read as HTT cytoprotect -25.3%, ALDH1A1 block inconclusive, JMJD2E inh inconclusive and HTT aggregate 14.9%[9.22 µM].
C=CCSCC(N)C(=O)O (configuration not stated) was read as ALDH1A1 block inconclusive, HPGD block -8.8%, JMJD2E inh inconclusive and LMNA splice mod -11.9%.
Screening Cc1ccc(O)c(-c2cc(-c3cccc(Br)c3)n[nH]2)c1 returned HTT cytoprotect -1.2%[10 µM], ALDH1A1 block -4.0%, JMJD2E inh -18.0% and HTT aggregate 2.4%[9.22 µM].
Screening CN[C@@H]1[C@H](O[C@@H]2O[C@H](CO)[C@@H](N)[C@H](O)[C@@H]2O)O[C@H]2C[C@@H](N)[C@@H](O[C@H]3[C@@H](O)[C@H](O)[C@H](N)C[C@@H]3N)O[C@H]2[C@H]1O returned HTT cytoprotect -3.5%[40.3 µM], ALDH1A1 block -2.6%[20.9 µM], HPGD block 1.0%, JMJD2E inh -0.7%[25.5 µM], LMNA splice mod -12.7% and HTT aggregate -7.0%[20.6 µM].
`COC(=O)CCC/C=C1/SCC(NC(=O)c2ccccc2)C1=O` (configuration not stated) gave HTT cytoprotect -15.7%, ALDH1A1 block 7.94µM*, HPGD block 25.1µM*, JMJD2E inh inconclusive, LMNA splice mod 4.8% and HTT aggregate 10.4%.
Screening O=S(=O)(c1ccc2ccccc2c1)N1CCN(C2Cc3ccccc3C2)CC1 returned HTT cytoprotect 4.9%[10 µM], ALDH1A1 block 28.2µM*, HPGD block -10.1%, JMJD2E inh inconclusive, LMNA splice mod -9.0% and HTT aggregate -13.0%.
O=C(O)c1cc(O)c2c(c1)C(=O)c1cccc(O)c1C2=O was read as HTT cytoprotect 1.4%[1.9 µM], ALDH1A1 block inconclusive, HPGD block inconclusive, JMJD2E inh 28.2µM*, LMNA splice mod inconclusive and HTT aggregate -16.4%.
`CC1(C)S[C@@H]2[C@H](NC(=O)[C@@H](N)c3ccc(O)cc3)C(=O)N2[C@H]1C(=O)O` gave HTT cytoprotect inconclusive, ALDH1A1 block -11.6%[20.9 µM], HPGD block -15.2%, JMJD2E inh inconclusive and LMNA splice mod inconclusive.
`CCOc1ccc(-n2c(=S)sc3c(=O)[nH]c(SCC(=O)C(C)(C)C)nc32)cc1` gave HTT cytoprotect inconclusive, ALDH1A1 block 7.08µM*, JMJD2E inh -0.8% and HTT aggregate inconclusive.
For COc1ccccc1-c1cn[nH]c(=S)n1 the results were HTT cytoprotect -17.3%[0.074 µM], ALDH1A1 block 7.08µM*, HPGD block 22.4µM*, JMJD2E inh -26.0%, LMNA splice mod 1.4% and HTT aggregate 30.6%.
For Cc1ccc(S(=O)(=O)NC(CC(=O)NC2CCCC2)c2ccco2)cc1 (configuration not stated) the results were HTT cytoprotect 6.3%[10 µM], ALDH1A1 block 14.1µM*, HPGD block -6.9%, JMJD2E inh 1.6%, LMNA splice mod -5.1% and HTT aggregate 20.8%.
For CCOc1ccc(-n2c(=S)sc3c(=O)[nH]c(SCC(=O)N4CCC(C)CC4)nc32)cc1 the results were HTT cytoprotect -20.3%, ALDH1A1 block -4.7%, HPGD block -11.2%, JMJD2E inh 9.6%, LMNA splice mod 13.1% and HTT aggregate 14.0%.
